Unmarked numbers belong to inactive results.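 How the source made its calls: active means compounds whose cell count with miR-34 switched on is under 0.7 times the count with it off; inactive means the rest.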

The nature of the assay: sensitizers of A549 cells to miR-34 induction, primary screen, imaging, A549 dox-inducible miR-34, nuclei and caspase counts (AID 1347080). Further: test concentration not given here. The following applies: A549 miR-34 inducible, Hoechst nuclei count, 48 h; stronger effect = lower value; cell number ratio, induced over uninduced.
Turning to `N[C@@H](CCC(=O)N[C@@H](CSN=O)C(=O)NCC(=O)O)C(=O)O`, the fold change was 0.991.

Take `CCCCC(C)(C)[C@H](O)/C=C/[C@H]1[C@H](O)CC(=O)[C@@H]1CC(=O)CCCCC(=O)O`: the fold change is 0.919.

With `CC(C)=CCC/C(C)=C/CC/C(C)=C/CC[C@]1(C)CCc2cc(O)cc(C)c2O1`, the fold change is 0.922.

On to `CCCCCCCCCC(=O)CC(=O)N[C@H]1CCOC1=O`, for which the fold change was 0.908.

As to `CCCCCCCCCCCCCCCCOC[C@H](COP(=O)([O-])OCC[N+](C)(C)C)SC(C)=O`, the fold change was 0.92.

As to `CCCCC[C@@H](O)CC[C@H]1[C@H](O)CC(=O)[C@@H]1CCCCCCC(=O)O`, the fold change was 0.971.

As to `CCCCCC/C=C/C=C\CCCCCCCC(=O)O`, the fold change is 0.985.

For `CCNC1=N[C@@H]2[C@@H](O)[C@H](O)[C@@H](CO)O[C@@H]2S1`, the fold change was 0.906.

Take `C[C@@H](O)CCC[C@@H](O)/C=C/[C@@H]1[C@@H](CCCCCCC(=O)O)[C@@H](O)C[C@H]1O`: the fold change is 0.879.

For `CCCCCC#CCC#CCC#CCCCCCCC(=O)O`, the fold change was 0.97.

In the case of `CCCCC(C)(C)[C@H](O)/C=C/[C@H]1CCC(=O)[C@@H]1C/C=C\CCCC(=O)O`, the fold change is 0.973.

For the compound `COc1ccc2c(c1)c(CC(=O)NCCc1ccccc1)c(C)n2C(=O)c1ccc(Cl)cc1`, the fold change is 1.02.

With `CCCCC/C=C\C/C=C\C/C=C\CCCCCCC(=O)OCC`, the fold change was 1.05.

With `O=C(O)CCC/C=C\C[C@@H]1[C@@H](CC[C@@H](O)CCc2cccc(C(F)(F)F)c2)[C@H](O)C[C@@H]1O`, the fold change is 0.926.

With `O=Cc1cccc2[nH]ccc12`, the fold change is 1.14.

As for `CCCCCCCCCCCCC/C=C/[C@@H](O)[C@H](CO)NC(=O)CCCCC`, the fold change is 0.988.

For `CCCCC[C@H](O)/C=C/[C@H]1[C@H](O)CC(=O)[C@@H]1C/C=C\CCCC(=O)OC`, the fold change is 0.938.

Consider `CCCCCCC(Sc1nc(Cl)cc(NCc2ccc(-c3ccccc3)cc2)n1)C(=O)O` (stereo not given), for which the fold change is 0.993.

As for `C[C@@H]1C[C@H]2O[C@@H]2/C=C\C=C\C(=O)Cc2c(Cl)c(O)cc(O)c2C(=O)O1`, the fold change is 1.01.

As to `CCCCC[C@H](O)/C=C/[C@@H]1[C@H]2C[C@H](CCCCC(=O)O)O[C@H]2C[C@H]1O`, the fold change was 0.999.

For `CC(=O)OCC(=O)[C@@]12N=C(C)O[C@@H]1CC1C3CCC4=CC(=O)C=C[C@]4(C)C3[C@@H](O)C[C@@]12C` (stereo not given in full), the fold change is 0.915.

On to `N=C(N)SCCC[C@H](N)C(=O)O`, for which the fold change is 0.98.

For the compound `CCCCC[C@H](O)/C=C/[C@H]1[C@H](O)CC(=O)[C@@H]1C/C=C\CCCC(=O)OCC(O)CO` (stereo not given in full), the fold change was 0.945.

Take `CCCCC/C=C\C=C1\C(=O)CC[C@@H]1C/C=C\CCCC(=O)O`: the fold change is 0.94.

Turning to `CCCCCCCCCCCCCCCC(=O)N[C@H](C)CO`, the fold change was 0.916.

On to `CCCCCCCC/C=C\CCCCCCCC(=O)Nc1c(C(C)C)cccc1C(C)C`, for which the fold change is 0.999.

In the case of `O=P(O)(O)OC1[C@@H](O)[C@H](O)C(O)[C@H](O)[C@@H]1O` (stereo not given in full), the fold change is 0.924.

In the case of `O=C(CCCC[C@@H]1SC[C@@H]2NC(=O)N[C@@H]21)NCCCC[C@H](NC(=O)CCN1C(=O)C=CC1=O)C(=O)O`, the fold change was 0.911.

For the compound `CCCCCCCCCCCCCCCCCCCCCC(=O)NCCO`, the fold change is 1.03.

In the case of `C[C@@H](C(=O)O)c1ccc(-c2ccccc2)c(F)c1`, the fold change is 0.967.

As to `CCCCC[C@H](O)/C=C/[C@H]1[C@H](O)CC(=O)[C@@H]1C/C=C\CCCC(=O)NCCO`, the fold change is 1.16.

Consider `[C-]#[N+]c1cc(-c2ccncc2)c(C)[nH]c1=O`, for which the fold change is 0.91.

In the case of `CCCCC[C@H](O)/C=C/[C@@H]1[C@@H](C/C=C\CCCCCC(=O)O)[C@@H](O)C[C@H]1O`, the fold change was 0.876.

For `CCCCC/C=C\C/C=C\CCCCCCCC(=O)OCC`, the fold change is 0.908.

In the case of `CCCCc1ccc(N=CNO)c(C)c1`, the fold change is 1.01.

As to `O=C(O)CCC/C=C\C[C@@H]1[C@@H](/C=C/[C@@H](O)Cc2ccccc2)[C@H](O)C[C@@H]1O`, the fold change is 0.969.

With `CC(C)(CCCCCCCCCCC(C)(C)CC(=O)O)CC(=O)O`, the fold change is 0.985.

As to `CCCCC[C@H](O)/C=C/[C@@H]1[C@H]2CC(CCCCC(=O)O)O[C@H]2C[C@H]1O` (stereo not given in full), the fold change was 0.937.

In the case of `O=S(=O)(NO)c1ccccc1`, the fold change was 1.01.

On to `CCCC1([C@@H](O)C/C=C/[C@H]2C(O)CC(=O)[C@@H]2CCCCCCC(=O)OC)CCC1` (stereo not given in full), for which the fold change was 1.02.

The values are drawn from PubChem BioAssay.
